Reference: ChEMBL document CHEMBL1961873, “Compounds: GSK PKIS; Assays: Nanosyn kinase panel” (2012)

Columns and labels:
[1] = system: Epidermal growth factor receptor (Homo sapiens), P00533 [T790M]; settings: at 1 µM
[2] = system: Epidermal growth factor receptor (Homo sapiens), P00533 [L858R,T790M]; settings: at 0.1 µM
[3] = system: Epidermal growth factor receptor (Homo sapiens), P00533 [L858R,T790M]; settings: at 1 µM
[4] = biological target: Ephrin type-A receptor 2 (Homo sapiens) (UniProt P29317); settings: at 0.1 µM
Chain of Ephrin type-A receptor 2 (Homo sapiens) (P29317 whole entry): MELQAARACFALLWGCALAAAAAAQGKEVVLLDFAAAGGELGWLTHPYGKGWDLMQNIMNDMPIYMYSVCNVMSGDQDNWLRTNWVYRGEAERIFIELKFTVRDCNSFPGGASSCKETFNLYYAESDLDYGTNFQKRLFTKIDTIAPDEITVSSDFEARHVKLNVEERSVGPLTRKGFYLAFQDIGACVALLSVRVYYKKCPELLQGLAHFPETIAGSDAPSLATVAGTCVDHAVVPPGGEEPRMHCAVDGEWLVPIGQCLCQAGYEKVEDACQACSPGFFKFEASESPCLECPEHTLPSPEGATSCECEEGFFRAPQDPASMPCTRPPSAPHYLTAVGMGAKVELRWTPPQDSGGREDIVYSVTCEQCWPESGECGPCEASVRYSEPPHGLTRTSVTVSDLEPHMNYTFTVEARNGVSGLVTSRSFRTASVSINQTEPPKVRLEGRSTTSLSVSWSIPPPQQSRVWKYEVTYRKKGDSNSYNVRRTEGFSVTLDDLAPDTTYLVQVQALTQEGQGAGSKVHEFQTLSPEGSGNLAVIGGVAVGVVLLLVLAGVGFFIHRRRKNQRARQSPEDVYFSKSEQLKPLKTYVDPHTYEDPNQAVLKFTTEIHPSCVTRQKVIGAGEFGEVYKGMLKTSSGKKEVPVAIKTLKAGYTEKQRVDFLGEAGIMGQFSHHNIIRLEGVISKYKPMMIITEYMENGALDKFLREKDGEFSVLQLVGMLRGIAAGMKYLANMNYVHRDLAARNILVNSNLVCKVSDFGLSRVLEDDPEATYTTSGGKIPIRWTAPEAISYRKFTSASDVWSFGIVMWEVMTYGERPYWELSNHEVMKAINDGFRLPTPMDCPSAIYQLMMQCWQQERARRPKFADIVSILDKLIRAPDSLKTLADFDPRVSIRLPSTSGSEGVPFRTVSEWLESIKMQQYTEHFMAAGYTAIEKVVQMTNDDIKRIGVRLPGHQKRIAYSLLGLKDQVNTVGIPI

[5] = biological target: Ephrin type-A receptor 2 (Homo sapiens) (UniProt P29317); settings: at 1 µM
[6] = biological target: T1, Ephrin type-A receptor 3 (Homo sapiens) (UniProt P29320); settings: at 0.1 µM
T1 sequence (whole entry): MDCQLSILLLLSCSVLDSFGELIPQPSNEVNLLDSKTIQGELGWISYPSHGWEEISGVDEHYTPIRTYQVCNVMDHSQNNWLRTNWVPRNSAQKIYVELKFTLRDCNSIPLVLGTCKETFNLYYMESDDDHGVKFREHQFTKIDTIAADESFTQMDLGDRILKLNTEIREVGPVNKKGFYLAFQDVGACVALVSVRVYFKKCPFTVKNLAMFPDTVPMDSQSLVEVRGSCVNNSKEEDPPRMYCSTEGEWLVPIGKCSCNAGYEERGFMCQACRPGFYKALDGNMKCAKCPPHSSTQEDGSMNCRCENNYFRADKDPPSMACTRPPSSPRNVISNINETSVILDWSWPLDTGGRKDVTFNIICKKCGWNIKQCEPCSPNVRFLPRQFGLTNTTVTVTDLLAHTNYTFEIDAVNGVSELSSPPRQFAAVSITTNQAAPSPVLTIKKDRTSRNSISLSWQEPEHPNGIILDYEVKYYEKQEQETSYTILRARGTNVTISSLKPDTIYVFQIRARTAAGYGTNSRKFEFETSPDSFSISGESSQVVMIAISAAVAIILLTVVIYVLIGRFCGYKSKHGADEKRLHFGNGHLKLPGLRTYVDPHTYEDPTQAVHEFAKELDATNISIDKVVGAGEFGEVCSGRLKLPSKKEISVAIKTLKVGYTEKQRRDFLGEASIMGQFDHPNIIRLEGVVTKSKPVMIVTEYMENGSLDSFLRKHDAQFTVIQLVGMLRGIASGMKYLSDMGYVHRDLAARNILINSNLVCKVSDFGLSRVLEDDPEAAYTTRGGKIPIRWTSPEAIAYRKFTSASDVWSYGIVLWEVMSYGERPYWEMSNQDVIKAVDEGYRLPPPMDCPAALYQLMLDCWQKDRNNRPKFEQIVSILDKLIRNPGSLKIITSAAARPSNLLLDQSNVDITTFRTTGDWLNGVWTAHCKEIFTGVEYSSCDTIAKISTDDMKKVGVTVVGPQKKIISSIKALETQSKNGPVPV

[7] = biological target: T1, Ephrin type-A receptor 3 (Homo sapiens); settings: at 1 µM
[8] = biological target: Ephrin type-A receptor 4 (Homo sapiens) (UniProt P54764); settings: at 0.1 µM
Chain of Ephrin type-A receptor 4 (Homo sapiens) (P54764 whole entry): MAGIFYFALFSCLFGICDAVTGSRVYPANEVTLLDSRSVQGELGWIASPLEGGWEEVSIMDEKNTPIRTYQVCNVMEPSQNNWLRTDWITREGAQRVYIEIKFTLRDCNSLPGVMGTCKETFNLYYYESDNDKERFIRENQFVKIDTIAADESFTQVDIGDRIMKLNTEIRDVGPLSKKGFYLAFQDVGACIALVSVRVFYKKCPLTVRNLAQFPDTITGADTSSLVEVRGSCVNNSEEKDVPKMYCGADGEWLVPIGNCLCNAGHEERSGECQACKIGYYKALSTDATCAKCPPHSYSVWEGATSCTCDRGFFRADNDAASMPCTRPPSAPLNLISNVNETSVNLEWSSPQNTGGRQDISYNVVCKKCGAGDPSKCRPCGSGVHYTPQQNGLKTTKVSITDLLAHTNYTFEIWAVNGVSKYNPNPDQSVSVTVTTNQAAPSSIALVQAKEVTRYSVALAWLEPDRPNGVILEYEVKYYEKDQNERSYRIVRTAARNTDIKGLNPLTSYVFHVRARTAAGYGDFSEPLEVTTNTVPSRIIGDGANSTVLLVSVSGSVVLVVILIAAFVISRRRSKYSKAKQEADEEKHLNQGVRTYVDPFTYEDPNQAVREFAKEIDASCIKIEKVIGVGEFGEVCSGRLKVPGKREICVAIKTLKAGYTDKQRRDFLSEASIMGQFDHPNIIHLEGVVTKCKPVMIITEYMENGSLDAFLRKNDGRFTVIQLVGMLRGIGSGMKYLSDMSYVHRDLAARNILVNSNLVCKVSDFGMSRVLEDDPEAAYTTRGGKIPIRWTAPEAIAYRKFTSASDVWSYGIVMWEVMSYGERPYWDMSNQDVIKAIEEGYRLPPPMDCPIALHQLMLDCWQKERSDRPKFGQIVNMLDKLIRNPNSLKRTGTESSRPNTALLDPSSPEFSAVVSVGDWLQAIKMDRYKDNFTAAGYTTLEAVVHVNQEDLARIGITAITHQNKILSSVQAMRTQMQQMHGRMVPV

[9] = biological target: Ephrin type-A receptor 4 (Homo sapiens) (UniProt P54764); settings: at 1 µM
[10] = biological target: T2, Ephrin type-B receptor 2 (Homo sapiens) (UniProt P29323); settings: at 0.1 µM;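 also: reported as mean inhibition of EPHB2, from the GSK PKIS dataset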
T2 sequence (whole entry): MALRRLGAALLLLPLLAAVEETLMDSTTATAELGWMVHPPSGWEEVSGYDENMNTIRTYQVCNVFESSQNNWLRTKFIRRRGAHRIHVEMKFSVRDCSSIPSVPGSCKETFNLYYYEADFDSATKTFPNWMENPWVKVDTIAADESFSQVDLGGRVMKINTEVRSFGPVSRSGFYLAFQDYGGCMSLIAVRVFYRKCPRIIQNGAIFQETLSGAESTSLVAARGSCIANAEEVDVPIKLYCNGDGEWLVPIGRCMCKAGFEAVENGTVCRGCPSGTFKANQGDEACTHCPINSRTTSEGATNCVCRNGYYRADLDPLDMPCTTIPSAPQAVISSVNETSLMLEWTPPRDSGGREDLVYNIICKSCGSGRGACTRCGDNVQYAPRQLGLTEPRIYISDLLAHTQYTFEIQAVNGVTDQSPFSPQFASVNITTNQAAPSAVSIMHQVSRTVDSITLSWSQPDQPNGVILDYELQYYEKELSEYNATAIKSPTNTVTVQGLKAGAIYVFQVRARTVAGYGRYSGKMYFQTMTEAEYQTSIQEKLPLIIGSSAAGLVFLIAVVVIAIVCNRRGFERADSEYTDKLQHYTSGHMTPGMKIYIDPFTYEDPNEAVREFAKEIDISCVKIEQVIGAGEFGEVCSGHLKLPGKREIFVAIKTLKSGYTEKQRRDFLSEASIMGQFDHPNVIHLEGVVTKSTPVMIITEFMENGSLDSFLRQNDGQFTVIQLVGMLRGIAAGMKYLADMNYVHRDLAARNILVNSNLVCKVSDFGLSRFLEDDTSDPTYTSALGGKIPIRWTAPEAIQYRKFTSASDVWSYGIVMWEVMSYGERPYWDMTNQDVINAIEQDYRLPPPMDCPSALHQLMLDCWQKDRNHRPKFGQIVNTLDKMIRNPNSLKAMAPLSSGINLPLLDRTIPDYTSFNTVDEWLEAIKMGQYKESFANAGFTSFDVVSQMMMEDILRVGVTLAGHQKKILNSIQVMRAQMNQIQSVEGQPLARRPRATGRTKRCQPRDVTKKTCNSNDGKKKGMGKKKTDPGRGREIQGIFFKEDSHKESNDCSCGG

Chain of Epidermal growth factor receptor (Homo sapiens), P00533 [T790M] (P00533 whole entry T790M): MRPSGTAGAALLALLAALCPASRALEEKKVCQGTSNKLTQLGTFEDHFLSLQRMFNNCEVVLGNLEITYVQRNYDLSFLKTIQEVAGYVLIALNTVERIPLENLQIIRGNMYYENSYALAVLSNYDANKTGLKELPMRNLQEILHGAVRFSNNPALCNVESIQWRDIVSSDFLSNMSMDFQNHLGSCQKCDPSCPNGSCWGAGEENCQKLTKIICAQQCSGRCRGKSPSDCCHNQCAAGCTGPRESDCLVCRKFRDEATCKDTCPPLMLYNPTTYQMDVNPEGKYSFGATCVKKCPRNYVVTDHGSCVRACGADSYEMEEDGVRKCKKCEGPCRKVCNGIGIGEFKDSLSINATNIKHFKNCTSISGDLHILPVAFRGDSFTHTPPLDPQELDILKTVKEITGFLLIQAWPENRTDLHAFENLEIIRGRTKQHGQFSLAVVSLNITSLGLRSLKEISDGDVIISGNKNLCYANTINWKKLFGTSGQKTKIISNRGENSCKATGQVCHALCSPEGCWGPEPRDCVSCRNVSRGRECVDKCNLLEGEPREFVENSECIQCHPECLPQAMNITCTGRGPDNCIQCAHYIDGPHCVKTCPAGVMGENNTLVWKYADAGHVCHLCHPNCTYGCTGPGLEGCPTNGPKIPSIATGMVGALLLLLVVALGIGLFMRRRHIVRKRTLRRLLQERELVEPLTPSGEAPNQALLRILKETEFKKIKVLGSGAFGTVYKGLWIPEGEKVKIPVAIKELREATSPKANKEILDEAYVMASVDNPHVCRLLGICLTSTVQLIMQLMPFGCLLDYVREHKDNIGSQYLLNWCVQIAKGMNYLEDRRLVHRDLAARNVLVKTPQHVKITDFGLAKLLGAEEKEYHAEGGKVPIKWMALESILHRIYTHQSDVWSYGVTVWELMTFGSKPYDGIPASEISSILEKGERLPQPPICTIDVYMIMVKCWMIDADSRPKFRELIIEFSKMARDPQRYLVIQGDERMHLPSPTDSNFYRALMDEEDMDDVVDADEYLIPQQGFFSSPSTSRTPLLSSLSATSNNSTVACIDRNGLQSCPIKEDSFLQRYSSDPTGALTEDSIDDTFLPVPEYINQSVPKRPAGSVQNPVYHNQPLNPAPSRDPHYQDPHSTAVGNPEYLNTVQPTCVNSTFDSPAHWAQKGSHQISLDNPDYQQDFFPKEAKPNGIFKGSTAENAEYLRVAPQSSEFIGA
Chain of Epidermal growth factor receptor (Homo sapiens), P00533 [L858R,T790M] (P00533 whole entry T790M/L858R, looked up): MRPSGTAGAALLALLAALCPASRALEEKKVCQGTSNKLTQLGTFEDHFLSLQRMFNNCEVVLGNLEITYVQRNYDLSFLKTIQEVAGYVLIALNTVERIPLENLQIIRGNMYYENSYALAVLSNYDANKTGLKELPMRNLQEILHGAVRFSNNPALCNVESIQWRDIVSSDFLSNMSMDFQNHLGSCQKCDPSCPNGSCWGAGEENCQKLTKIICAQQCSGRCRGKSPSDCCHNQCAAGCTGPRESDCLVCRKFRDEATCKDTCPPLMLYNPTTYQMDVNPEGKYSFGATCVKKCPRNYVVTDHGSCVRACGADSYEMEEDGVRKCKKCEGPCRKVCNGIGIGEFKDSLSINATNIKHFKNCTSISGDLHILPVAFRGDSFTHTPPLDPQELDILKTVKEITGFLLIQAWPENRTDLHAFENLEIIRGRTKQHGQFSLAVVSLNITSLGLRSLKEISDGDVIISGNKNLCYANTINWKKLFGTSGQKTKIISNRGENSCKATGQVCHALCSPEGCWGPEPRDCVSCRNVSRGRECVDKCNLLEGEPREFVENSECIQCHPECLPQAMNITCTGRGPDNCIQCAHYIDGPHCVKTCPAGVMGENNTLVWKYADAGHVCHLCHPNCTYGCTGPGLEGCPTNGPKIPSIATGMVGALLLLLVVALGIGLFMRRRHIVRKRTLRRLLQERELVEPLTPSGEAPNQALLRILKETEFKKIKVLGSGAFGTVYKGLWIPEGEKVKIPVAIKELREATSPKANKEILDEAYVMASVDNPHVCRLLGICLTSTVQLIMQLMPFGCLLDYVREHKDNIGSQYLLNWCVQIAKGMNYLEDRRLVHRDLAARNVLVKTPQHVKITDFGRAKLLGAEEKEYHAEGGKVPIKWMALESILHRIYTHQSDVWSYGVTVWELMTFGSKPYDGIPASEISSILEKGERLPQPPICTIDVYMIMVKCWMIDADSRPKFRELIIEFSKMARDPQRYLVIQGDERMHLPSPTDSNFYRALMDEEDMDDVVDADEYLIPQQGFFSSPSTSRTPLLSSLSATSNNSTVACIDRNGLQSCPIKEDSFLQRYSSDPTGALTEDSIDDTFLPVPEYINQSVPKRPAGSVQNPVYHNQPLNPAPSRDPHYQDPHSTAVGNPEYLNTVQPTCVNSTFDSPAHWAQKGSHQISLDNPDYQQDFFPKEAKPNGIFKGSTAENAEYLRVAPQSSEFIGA

## FC(F)(F)c1cccc(-c2nn3ncccc3c2-c2ccnc(Nc3ccc4c(c3)OCCO4)n2)c1
[1]
  inhibition: 8.22%
[2]
  inhibition: 2.69%
[3]
  inhibition: 15.9%
[4]
  inhibition: 2.29%
[5]
  inhibition: 1.84%
[6]
  inhibition: 2.54%
[7]
  inhibition: 3.44%
[8]
  inhibition: 4.56%
[9]
  inhibition: 7.91%
[10]
  inhibition: 3.11%

## Fc1ccc(-c2cc(-c3c[nH]nc3-c3ccccn3)ccn2)cc1
[1]
  inhibition: 5.56%
[2]
  inhibition: -1.9%
[3]
  inhibition: 6.43%
[4]
  inhibition: 1.25%
[5]
  inhibition: 0.94%
[6]
  inhibition: 3.9%
[7]
  inhibition: 4.31%
[8]
  inhibition: 11.9%
[9]
  inhibition: 14.8%
[10]
  inhibition: 3.6%

## CC(C)COC(=O)c1ccc2c(c1)/C(=C/Nc1ccc(S(N)(=O)=O)cc1)C(=O)N2
[1]
  inhibition: -2.28%
[2]
  inhibition: -2.38%
[3]
  inhibition: 3.71%
[4]
  inhibition: -3.29%
[5]
  inhibition: -3.24%
[6]
  inhibition: -2.74%
[7]
  inhibition: 0.31%
[8]
  inhibition: -1.11%
[9]
  inhibition: 1.79%
[10]
  inhibition: -3.84%

## CCn1cc(-c2ccnc3[nH]ccc23)c(-c2cccc(NC(=O)Nc3ccc(OCc4ccccc4)cc3)c2)n1
[1]
  inhibition: -1.25%
[2]
  inhibition: 0.93%
[3]
  inhibition: -1.31%
[4]
  inhibition: 1.83%
[5]
  inhibition: 0.05%
[6]
  inhibition: 0.1%
[7]
  inhibition: 1.02%
[8]
  inhibition: 0.23%
[9]
  inhibition: 3.4%
[10]
  inhibition: -2.33%

## COc1ccc(-c2oc3ncnc(N)c3c2-c2ccc(NC(=O)Nc3cc(C(F)(F)F)ccc3F)cc2)cc1
[1]
  inhibition: 3.03%
[2]
  inhibition: -0.45%
[3]
  inhibition: 7.47%
[4]
  inhibition: 87.9%
[5]
  inhibition: 95.7%
[6]
  inhibition: 82.1%
[7]
  inhibition: 87.1%
[8]
  inhibition: 87.3%
[9]
  inhibition: 87.6%
[10]
  inhibition: 85.7%

## Nc1nc(-c2ccc(F)cc2)c(-c2ccc3ncccc3n2)s1
[1]
  inhibition: 5.63%
[2]
  inhibition: 4.54%
[3]
  inhibition: 14.7%
[4]
  inhibition: 0.69%
[5]
  inhibition: 0.59%
[6]
  inhibition: 5.86%
[7]
  inhibition: 6.22%
[8]
  inhibition: 9.7%
[9]
  inhibition: 14.6%
[10]
  inhibition: 9.15%

## O=C(O[C@H]1CN[C@H](C#Cc2cc3ncnc(Nc4ccc(Cc5ccccc5)cc4)c3s2)C1)N1CCOCC1
[1]
  inhibition: 10.5%
[2]
  inhibition: -1.96%
[3]
  inhibition: -1.31%
[4]
  inhibition: -0.49%
[5]
  inhibition: -1.09%
[6]
  inhibition: 2.25%
[7]
  inhibition: 3.5%
[8]
  inhibition: 3.73%
[9]
  inhibition: 5.5%
[10]
  inhibition: 7.69%

## Cc1ccc(O)cc1Nc1ccnc2cc(-c3ccccn3)ccc12
[1]
  inhibition: 15.3%
[2]
  inhibition: 3.59%
[3]
  inhibition: 30.4%
[4]
  inhibition: 34.4%
[5]
  inhibition: 80.2%
[6]
  inhibition: 79.3%
[7]
  inhibition: 87.5%
[8]
  inhibition: 91.2%
[9]
  inhibition: 90.9%
[10]
  inhibition: 90.5%

## c1ccc(COc2ccc(Nc3ncnc4ccc(-c5ccco5)cc34)cc2)cc1
[1]
  inhibition: 5%
[2]
  inhibition: -0.19%
[3]
  inhibition: -1.64%
[4]
  inhibition: 0.9%
[5]
  inhibition: -0.47%
[6]
  inhibition: -0.08%
[7]
  inhibition: 0.71%
[8]
  inhibition: 0.05%
[9]
  inhibition: 2.86%

## Cc1ccc2c(-c3ccnc(Nc4ccccc4)n3)c(-c3ccc(F)cc3)nn2n1
[1]
  inhibition: 51.1%
[2]
  inhibition: 33.7%
[3]
  inhibition: 81.9%
[4]
  inhibition: 6.42%
[5]
  inhibition: 15%
[6]
  inhibition: 9.53%
[7]
  inhibition: 18.1%
[8]
  inhibition: 11.5%
[9]
  inhibition: 52.1%
[10]
  inhibition: 24.9%

## COc1cc2ncn(-c3cc(OCc4ccccc4C(F)(F)F)c(C(=O)N(C)C)s3)c2cc1OC
[1]
  inhibition: -1.36%
[2]
  inhibition: 0.72%
[3]
  inhibition: -1.46%
[4]
  inhibition: -1.69%
[5]
  inhibition: -2.94%
[6]
  inhibition: 2.89%
[7]
  inhibition: 1.92%
[8]
  inhibition: 2.87%
[9]
  inhibition: 4.19%
[10]
  inhibition: 0.66%

## Cc1cccc(Nc2ncc(-c3ccccc3)o2)c1
[1]
  inhibition: 2.62%
[2]
  inhibition: -0.51%
[3]
  inhibition: 1.2%
[4]
  inhibition: 2.27%
[5]
  inhibition: 1.53%
[6]
  inhibition: 2.3%
[7]
  inhibition: 2.7%
[8]
  inhibition: 5.68%
[9]
  inhibition: 5.88%
[10]
  inhibition: 0.55%

## CN1CCC(n2cnc(-c3ccc(F)cc3)c2-c2ccnc(Nc3ccccc3)n2)CC1
[1]
  inhibition: 15.5%
[2]
  inhibition: 9.65%
[3]
  inhibition: 49.1%
[4]
  inhibition: 0.44%
[5]
  inhibition: 0.04%
[6]
  inhibition: 1.78%
[7]
  inhibition: 4.18%
[8]
  inhibition: 7.5%
[9]
  inhibition: 13.3%
[10]
  inhibition: 12.9%

## COc1cc(/C=N/Nc2ncnc3[nH]ncc23)ccc1O
[1]
  inhibition: 4.2%
[2]
  inhibition: -0.56%
[3]
  inhibition: 5.5%
[4]
  inhibition: 6.02%
[5]
  inhibition: 21%
[6]
  inhibition: 5.55%
[7]
  inhibition: 16.5%
[8]
  inhibition: 14.9%
[9]
  inhibition: 55.3%
[10]
  inhibition: 11.7%

## CCCN1CCC(c2ccc(Nc3nc(Nc4cc(F)ccc4C(N)=O)c4cc[nH]c4n3)c(OC)c2)CC1
[1]
  inhibition: 81.7%
[2]
  inhibition: 53.7%
[3]
  inhibition: 89.1%
[4]
  inhibition: 1.29%
[5]
  inhibition: -0.82%
[6]
  inhibition: 3.91%
[7]
  inhibition: 4.22%
[8]
  inhibition: 6.74%
[9]
  inhibition: 12.9%
[10]
  inhibition: 6.06%

## CCN(CC)S(=O)(=O)c1ccc(OC)c(Nc2ncc(-c3ccccc3)o2)c1
[1]
  inhibition: 2.04%
[2]
  inhibition: 0.39%
[3]
  inhibition: -0.47%
[4]
  inhibition: 4.36%
[5]
  inhibition: 2.14%
[6]
  inhibition: 2.4%
[7]
  inhibition: 2.35%
[8]
  inhibition: 9.54%
[9]
  inhibition: 13.8%
[10]
  inhibition: 5.55%

## CCNC(=O)O[C@H]1CN[C@H](C#Cc2cc3ncnc(Nc4ccc(OCc5cccc(F)c5)c(Cl)c4)c3s2)C1
[1]
  inhibition: 10.6%
[2]
  inhibition: 2.62%
[3]
  inhibition: 4.48%
[4]
  inhibition: 3.3%
[5]
  inhibition: 2.25%
[6]
  inhibition: 6.99%
[7]
  inhibition: 4.34%
[8]
  inhibition: 8.98%
[9]
  inhibition: 6.16%
[10]
  inhibition: 8.39%
